Laboratory results reported in PubChem BioAssay (NCATS).
Records with an inconclusive call do not appear. Active and inactive are the calls of the source. Calls come from the whole dose curve; as a rule, active = well fitted curve in the direction sought with a large enough effect; inconclusive = small, poorly fitted or top-dose-only effect, or another doubt; inactive = no such curve, though single readings can be large; an effect the other way counts as inactive or inconclusive.

Key:
HACAT = experiment: qHTS assay to identify novel small-molecules to repurpose for Merkel cell carcinoma treatment (AID 1296009); settings: MCC and control cell lines, CellTiter-Glo viability, 72 h; at 44.8 µM (top of the series) unless noted; note: nearly all actives have a fitted effect of over 60% in size
Procedure, shortened: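 Dose-response viability screen; 72 hr exposure at 37 degree celsius; CellTiter-Glo added, 10 min room temperature, luminescence read; RLUs scaled between no-cell and DMSO wells.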

C33A = experiment: Primary qHTS to identify gynecologic anti-cancer compounds using libraries of approved drugs and bioactive compounds (AID 1345084); settings: Gynecologic cancer cell panel viability, ATPlite luminescence, 48 h; series mostly up to 57.5 µM; note: nearly all actives have a fitted effect of over 55% in size
Procedure, shortened: (§1)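 Cell viability after 48 h drug treatment, ATPlite luminescence readout; five doses.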

CASKI = experiment: as above; settings: Gynecologic cancer cell panel viability, ATPlite luminescence, 48 h; series mostly up to 57.5 µM
Procedure, shortened: as §1

Es-2 = experiment: as above; settings: Gynecologic cancer cell panel viability, ATPlite luminescence, 48 h; series mostly up to 57.5 µM
Procedure, shortened: as §1

HeLa = experiment: as above; settings: Gynecologic cancer cell panel viability, ATPlite luminescence, 48 h; series mostly up to 57.5 µM
Procedure, shortened: as §1

Hek293T = experiment: as above; settings: Gynecologic cancer cell panel viability, ATPlite luminescence, 48 h, control line for the selectivity index; series mostly up to 57.5 µM
Procedure, shortened: as §1

JEG-3 = experiment: as above; settings: Gynecologic cancer cell panel viability, ATPlite luminescence, 48 h; series mostly up to 57.5 µM
Procedure, shortened: as §1

OV90 = experiment: as above; settings: Gynecologic cancer cell panel viability, ATPlite luminescence, 48 h; series mostly up to 57.5 µM
Procedure, shortened: as §1

PA-1 = experiment: as above; settings: Gynecologic cancer cell panel viability, ATPlite luminescence, 48 h; series mostly up to 57.5 µM
Procedure, shortened: as §1

SKOV3 = experiment: as above; settings: Gynecologic cancer cell panel viability, ATPlite luminescence, 48 h; series mostly up to 57.5 µM
Procedure, shortened: as §1

Tov-21-G = experiment: as above; settings: Gynecologic cancer cell panel viability, ATPlite luminescence, 48 h; series mostly up to 57.5 µM
Procedure, shortened: as §1

Tov112D = experiment: as above; settings: Gynecologic cancer cell panel viability, ATPlite luminescence, 48 h; series mostly up to 57.5 µM
Procedure, shortened: as §1

CAOV3 = experiment: as above; settings: Gynecologic cancer cell panel viability, ATPlite luminescence, 48 h; series mostly up to 57.5 µM
Procedure, shortened: as §1

Measured: Potency

O=C(OCC(O)CO[C@@H]1O[C@H](C(=O)O)[C@@H](O)[C@H](O)[C@H]1O)c1ccccc1 (some centres not stated)
not listed: CAOV3
inactive: all other assays above

O=C(OC1C=C(CO)C2C(OC3OC(CO)C(O)C(O)C3O)OC=CC12O)c1ccc(O)cc1 (configuration not stated)
inactive: HACAT inactive [at 17.4 µM] | C33A | CASKI | Es-2 | HeLa | Hek293T | JEG-3 | OV90 | PA-1 | SKOV3 | Tov-21-G | Tov112D

C/C=C1\[C@H](O[C@@H]2O[C@H](CO)[C@@H](O)[C@H](O)[C@H]2O)OC=C(C(=O)OCCc2ccc(O)cc2)[C@H]1CC(=O)OCCc1ccc(O)cc1
inactive: HACAT inactive [at 17.4 µM] | C33A | CAOV3 | Es-2 | HeLa | Hek293T | OV90 | PA-1 | SKOV3 | Tov-21-G | Tov112D

O=C(NC/C=C/CN1CCN(c2cccc(Cl)c2Cl)CC1)c1ccc(-c2ccccn2)cc1
not listed: PA-1 | SKOV3
inactive: all other assays above

COc1ccc(C2(O)c3ccccc3NC(=O)C2OC)cc1 (configuration not stated)
not listed: CAOV3
inactive: all other assays above

COc1ccc2c(c1)C=C1Cn3c-2c(C2CCCCC2)c2ccc(cc23)C(=O)NS(=O)(=O)N(C)CCOCCN(C)C1=O
not listed: Es-2 | PA-1 | SKOV3
inactive: all other assays above

CC(C)(O)C1OC1C1=CC(=O)C2(C)OC2C1O (configuration not stated)
not listed: CASKI | SKOV3
inactive: all other assays above

CC1CCC2(C)CCC3(C)C(=CCC4C5(C)CCC(O)C(C)(C(=O)O)C5CCC43C)C2C1C (configuration not stated)
inactive: HACAT inactive [at 17.4 µM] | C33A | CASKI | Es-2 | HeLa | Hek293T | JEG-3 | OV90 | PA-1 | SKOV3 | Tov-21-G | Tov112D

CC[C@@H]1C(=O)O[C@]23C=C[C@@H]4C(C(=O)OC)=CO[C@H](O[C@@H]12)[C@@H]43
not listed: CASKI | HeLa | JEG-3
inactive: all other assays above

C/C=C(\C)C(=O)OC1C2(O)CC3=C4CC(=O)OC(c5ccoc5)C4(C)CCC3C(C)(C2=O)C(C(OC(C)=O)C(=O)OC)C1(C)C (configuration not stated)
inactive: HACAT inactive [at 17.4 µM] | C33A | CAOV3 | Es-2 | HeLa | Hek293T | JEG-3 | OV90 | PA-1 | SKOV3 | Tov-21-G | Tov112D

CN1CCN(C2=Nc3ccccc3Nc3ccc(O)cc32)CC1
not listed: CAOV3
inactive: all other assays above

CC1(C)C2CCC1(C)C(OC(=O)C(O)(CC(=O)O)CC(=O)O)C2 (configuration not stated)
not listed: Hek293T
inactive: all other assays above

C[C@H]1[C@H](C)CC[C@]2(C(=O)O)CC[C@]3(C(=O)O)C(=CCC4[C@@]5(C)CC[C@H](O[C@@H]6O[C@@H](C)[C@H](O)[C@@H](O)[C@H]6O)C(C)(C)C5CC[C@]43C)[C@H]12 (some centres not stated)
inactive: HACAT inactive [at 17.4 µM] | C33A | CAOV3 | Es-2 | HeLa | Hek293T | JEG-3 | OV90 | PA-1 | SKOV3 | Tov-21-G | Tov112D

CC1(C)C[C@H]2C=C(C=O)[C@]3(C(=O)O)C[C@]3(C)[C@H]2C1
not listed: Es-2 | SKOV3
inactive: all other assays above

CC(O)CCc1ccc(O[C@@H]2O[C@H](CO)[C@@H](O)[C@H](O)[C@H]2O)cc1 (some centres not stated)
not listed: OV90
inactive: all other assays above
